Experimental data published in PubChem BioAssay (NCATS).
The source made the active and inactive calls. The call rests on the fitted dose curve.

Assay: qHTS drug screen for cell cycle checkpoint inhibitors in PARPi-resistant BRCA-mutant ovarian cancer cell lines. (AID 1963452)
Details: PEO1/OlaR viability, CellTiter-Glo luminescence, 96 h, stronger effect = lower value
How it was run: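 PEO1, PEO4 and PEO1/OlaR ovarian cancer cells, 600 per well, exposed 96 h at 37C to a dilution series. Viability read by CellTiter-Glo luminescence, normalized to DMSO and empty wells; activity summarized as Z-AUC.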

[1] = measured here: PEO1 parental Z-AUC

| SMILES | Z-AUC | Z-AUC [1] | Z-AUC (measured here: PEO4 Z-AUC) |
| --- | --- | --- | --- |
| CCc1ccc(C(=O)Nc2cc(CN3CCN(C)CC3)cc(C(F)(F)F)c2)cc1C#Cc1cnc2ccnn2c1 | -0.668 (inactive) | -1.24 | -0.914 |
| O=C(NC1CC1)c1cccc(-c2ccc3c(NC(=O)C4CC4)n[nH]c3c2)c1 | -1.31 (inactive) | -0.612 | -0.0864 |
| Cn1cc(C2=C(c3c4n(c5ccccc35)CCC(CN)C4)C(=O)NC2=O)c2ccccc21 (stereo not given) | 0.936 (inactive) | 1.25 | 1.18 |
| Cn1c(Nc2ccc(C(F)(F)F)cc2)nc2cc(Oc3ccnc(-c4ncc(C(F)(F)F)[nH]4)c3)ccc21 | -0.152 (inactive) | -0.11 | -1.19 |
| c1ccc(CNc2nc(NCc3ccccc3)c3ccccc3n2)cc1 | 0.198 (inactive) | -0.502 | -0.739 |
| CCOC(=O)C=C[C@H](C[C@@H]1CCNC1=O)NC(=O)[C@@H](CC(=O)[C@@H](NC(=O)c1cc(C)on1)C(C)C)Cc1ccc(F)cc1 | -0.315 (inactive) | -0.169 | 0.164 |
| CC(N[C@H]1CCCC[C@H]1NC(=O)c1ccc(Cl)cc1)c1cccc2ccccc12 (stereo not given in full) | 0.148 (inactive) | 0.0458 | 0.472 |
| COc1cc(C(=O)NC2CCN(C)CC2)ccc1Nc1ncc2c(n1)N(C1CCCC1)CCC(=O)N2C(C)C | -0.77 (inactive) | 0.079 | -0.318 |
| NC(=NCCCCCCN=C(N)N=C(N)Nc1ccc(Cl)cc1)N=C(N)Nc1ccc(Cl)cc1 | 0.994 (inactive) | 0.0732 | -0.00855 |
| COc1ccc(C[C@@H](C)[C@@H](C)Cc2ccc(OC)c(OC)c2)cc1OC | 0.193 (inactive) | -0.135 | 0.0624 |
